Results filed as inconclusive are left out. Some structures have more than one record in an assay (separate samples or runs), and their calls can disagree. The source made the active and inactive calls. The calls were made as follows: active = hit-call score of the fitted dose curve at least 0.9, where 1 is the maximum; inconclusive = response in the unintended direction; inactive = score below 0.9.

The nature of this test: ACEA_AR_agonist_AUC_viability: ACEA Biosciences xCELLigence Real-Time Cell Analysis on Androgen Receptor Agonism for Viability (AID 2283775).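 As to AC50: viability read 80 hours after compound addition.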 Summed up:
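Viability endpoint from xCELLigence impedance in 22Rv1 prostate cells at 80 h. Eight-point series, 100 uM maximum final.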
Consider `OCC(CO)(CBr)CBr`, for which the result was inactive. By AC50 is commonly meant the concentration giving half of the maximal activity seen. For `NC(=NCCCCCCN=C(N)/N=C(\N)Nc1ccc(Cl)cc1)/N=C(\N)Nc1ccc(Cl)cc1`, the half-maximal activity concentration (AC50) was 10.5 µM (active).

As for `Cc1ccc(S(=O)(=O)O)cc1`, the outcome was inactive. Still for that read-out and setting: the entry for `COc1cc([N+](=O)[O-])ccc1N` is “inactive”; for `O=C1NS(=O)(=O)c2ccccc21` it is “inactive”. Turning to `CCCCCCCCCCCC`, the outcome was inactive. The same measure, in the same setting: to `CC(C)[C@@H]1CC[C@@H](C)C[C@H]1O` belongs “inactive”. `CN(Cc1cnc2nc(N)nc(N)c2n1)c1ccc(C(=O)N[C@@H](CCC(=O)O)C(=O)O)cc1`: the concentration at half-maximal activity (AC50) is 0.787 µM (active).

For the compound `CCCCC(CC)C(=O)O` (configuration not stated), the AC50 was 4.14 µM (active) and the outcome was inactive. As for `CCCCc1oc2ccccc2c1C(=O)c1cc(I)c(OCCN(CC)CC)c(I)c1`, the half-maximal activity concentration (AC50) was 9.56 µM (active). For `NS(=O)(=O)O`, the outcome was inactive.

Regarding `Cc1cc(C(C)(C)C)c(O)c(C(C)(C)C)c1`, the compound was classed as inactive. Still for that read-out and setting: the entry for `CCC(C)c1ccccc1O` (configuration not stated) is “inactive”; for `CCCCC=O` it is “inactive”. As to `Cc1ccc(C)c(S(=O)(=O)O)c1`, the call was inactive. On the same count and under the same terms, to `CC(O)COc1ccccc1` (configuration not stated) belongs “inactive”.

As to `CCCCc1ccc2ccccc2c1S(=O)(=O)O`, the AC50 was 3.3 µM (active).

On to `O=C(CCCN1CCC(O)(c2ccc(Cl)cc2)CC1)c1ccc(F)cc1`, for which the AC50 was 63.8 µM (active). Consider `CN(C)CCOC(c1ccccc1)c1ccccc1`, for which the compound was called inactive. For the compound `Cc1[nH]nc2c1N=C(c1ccccc1Cl)c1cc([N+](=O)[O-])ccc1N2`, the AC50 was 1.75 µM (active). On to `c1cnc2c(c1)ccc1cccnc12`, for which the concentration at half-maximal activity (AC50) was 3.4 µM (active). With `Cc1cc(Cc2cc(C)cc(C(C)(C)C)c2O)c(O)c(C(C)(C)C)c1`, the compound was classed as inactive. On the same count and under the same terms, to `Cc1cc(C(=C2C=CC(=Nc3ccc(S(=O)(=O)O)cc3)C=C2)c2ccc(Nc3ccc(S(=O)(=O)O)cc3)cc2)cc(S(=O)(=O)O)c1N` belongs “inactive”. The same measure, in the same setting: to `NCCN` belongs “inactive”.

For `CCCCCCCCCCCC(=O)O`, the result was inactive. Consider `CCCCCCCCCCCCOC(=O)c1cc(O)c(O)c(O)c1`, for which the AC50 was 7.6 µM (active). For the compound `CCc1ccccc1O`, the compound was classed as inactive.

Turning to `CCCCCCc1ccc(N)cc1`, the result was inactive.

In the case of `CC(=O)Nc1ccc(O)cc1`, the compound was called inactive. Regarding `CC(C)c1c(C(=O)Nc2ccccc2)c(-c2ccccc2)c(-c2ccc(F)cc2)n1CC[C@@H](O)C[C@@H](O)CC(=O)O`, the AC50 was 4.23 µM (active). On to `NCc1cccc(CN)c1`, for which the compound was called inactive.
